Experimental data: PubChem BioAssay AID588763 (NMMLSC, 2011)
Measured potencies and affinities stand elsewhere. Activity calls are given as the source filed them. The rule behind the calls is not given here.

What follows are compounds tested against Beta-2 adrenergic receptor (Homo sapiens) (UniProt P07550) (assay: ADRB2 activation measured by internalization – cell-based, FAP fluorogen, flow cytometry, cherry pick 1, dose response (AID 588763)). Settings: AM2.2-beta2AR cells, 90 min; series mostly up to 33 µM.
Sequence of Beta-2 adrenergic receptor (Homo sapiens) (P07550 whole entry, looked up): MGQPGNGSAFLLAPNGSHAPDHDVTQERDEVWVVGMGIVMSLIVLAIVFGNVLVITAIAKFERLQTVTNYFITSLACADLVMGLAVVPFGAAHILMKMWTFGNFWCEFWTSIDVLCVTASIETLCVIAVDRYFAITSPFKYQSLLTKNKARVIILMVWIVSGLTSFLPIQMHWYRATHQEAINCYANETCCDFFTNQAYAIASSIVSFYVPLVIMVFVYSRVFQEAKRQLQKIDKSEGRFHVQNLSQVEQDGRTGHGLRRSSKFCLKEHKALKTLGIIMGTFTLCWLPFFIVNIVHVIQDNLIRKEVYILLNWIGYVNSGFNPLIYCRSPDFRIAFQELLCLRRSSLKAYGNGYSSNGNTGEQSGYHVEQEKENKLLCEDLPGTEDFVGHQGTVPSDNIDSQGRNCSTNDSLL

SMILES | outcome
Cc1ccc(C(=O)c2cc([N+](=O)[O-])ccc2N2CCCCC2)c(C)c1 | inactive
O=C(Nc1ccc(-c2cccc(F)c2)cc1)C1CCCN(Cc2ccccn2)C1 (configuration not stated) | inactive
CCC(NC(=O)c1cc(COc2ccc(C)nc2)on1)c1ccc(C)cc1 (configuration not stated) | inactive
CN(C)S(=O)(=O)c1cccc(NC(=O)c2ccc(N3CCOCC3)c([N+](=O)[O-])c2)c1 | inactive
O=C(Nc1cccc(-c2nc3cccnc3s2)c1)C1c2ccccc2Oc2ccccc21 | inactive
O=C(Nc1ccc2nc(-c3cccs3)c(-c3cccs3)nc2c1)N1CCOCC1 | inactive
COc1ccc(NC(=O)Cn2nnc(-c3ccccc3NC(=O)C3CC3)n2)cc1 | inactive
O=C1CN(S(=O)(=O)c2cccc(Cl)c2Cl)c2ccccc2N1 | inactive
COc1ccc(CCNCC(O)c2ccccc2)cc1 (configuration not stated) | inactive
CC(=O)c1ccc(NC(=O)c2ccc3c(Cl)c4c(nc3c2)CCCC4)cc1 | inactive
CCOC(=O)c1ccc(N=c2sc(C(=O)OC)cc(=O)n2-c2ccc(C(=O)OCC)cc2)cc1 | inactive
Cc1ccccc1OCc1nc(-c2ccc(NC(=O)c3ccc4c(c3)OCO4)cc2)no1 | inactive
O=[N+]([O-])c1cnc(Sc2ccncn2)s1 | inactive
COCC(C)NC(=O)CCS(=O)(=O)c1nc(-c2ccc(OC)cc2)cc(C(F)(F)F)n1 (configuration not stated) | inactive
COc1ccc(C(=O)Nc2nc3cc4c(cc3s2)OCCO4)c(OC)c1 | inactive
CC1=NN(C(N)=S)C(=O)C1N=Nc1ccc(F)cc1 (configuration not stated) | inactive
Cc1cc(S(=O)(=O)N2CCOCC2)ccc1OCC(=O)Nc1ccccc1C(F)(F)F | inactive
